# Data published in PubChem BioAssay (Tox21).
# Inconclusive results are not listed. Entries that show only a call come without a potency. Unmarked numbers belong to inactive results. Active and inactive are the calls of the source. Unless noted, the call rests on the fitted dose curve; in most records, active means well fitted cell-killing curve with a large enough effect in the repeat runs (not every such curve was filed as active); inconclusive means weak or mixed curves, or effect the other way; inactive means no such curve, though single readings can be large or run the other way.
# Test system: not listed separately
# Assay: qHTS assay to identify small molecule agonists of the farnesoid-X-receptor (FXR) signaling pathway - cell viability counter screen (AID 743218; active means well fitted cell-killing curve with a large enough effect in the repeat runs; further: nearly all actives have a fitted effect of over 45% in size)
# Conditions: FXR-bla HEK293T viability, CellTiter-Glo luminescence, 16 h; series mostly up to 62.6 µM
# Procedure, shortened: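 Readout: CellTiter-Glo luminescence, 30 min RT, multiplexed after the FXR-bla FRET reading. HEK 293T FXR-UAS-bla cells received compound 5 h post-plating and were incubated 16 h at 37 C.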
SMILES,Potency,"viability change, negative = cytotoxic"
CC(C)OC(=O)CCCCC(=O)OC(C)C,inactive,
CC(=O)Nc1ccc(S(=O)(=O)Nc2ccc([N+](=O)[O-])cc2)cc1,inactive,
Cc1ccc(S(=O)(=O)O)c(C)c1,inactive,
COc1ccc2c(c1)C(=O)N(CCc1ccc(S(=O)(=O)NC(=O)NC3CCCCC3)cc1)C(=O)C2(C)C,inactive,
CCN(C)C(=O)Oc1cccc([C@H](C)N(C)C)c1,inactive,
CC(C)CCCCOC(=O)c1ccccc1C(=O)OCCCCC(C)C,inactive,
C=C(C)C(=O)OCC(C)(C)COC(=O)C(=C)C,inactive,
CC(=O)Nc1cccc(C)c1,inactive,
CC(C)(C)c1nnc(NS(=O)(=O)c2ccc(N)cc2)s1,inactive,
OCCN(CCO)c1cccc(Cl)c1,inactive,
COc1cc2c(cc1OC)[C@@H]1CC(=O)[C@@H](CC(C)C)CN1CC2,inactive,
O=C(c1ccc(O)cc1)c1ccc(O)c(O)c1O,inactive,
CCCCNC1CC(C)(C)NC(C)(C)C1,inactive,
CCO[Si](CCCS)(OCC)OCC,inactive,
CC(CC=O)CCCC(C)(C)O (stereo not given),inactive,
CCCCCCOC(=O)CC,inactive,
O=C(O)CCSSCCC(=O)O,inactive,

SMILES,Potency,"viability change, negative = cytotoxic"
O=C1CCCC(=O)O1,inactive,
CCCCCOC(=O)CCC,inactive,
CCCC/C=C\CCCCCCCCCC=O,inactive,
C=C(C)C(=O)OCc1ccccc1,inactive,
COP(=O)(OC)OC(c1ccc(Cl)cc1)P(=O)(OC)OC (stereo not given),inactive,
NS(=O)(=O)c1ccc(NC(=O)CCC(=O)O)cc1,inactive,
CCCCCCOc1ccccc1C(N)=O,inactive,
C=C(C)C(=O)OCCN(CC)CC,inactive,
CCCOC(OCCC)OCCC,inactive,
CCOCCOCCOCC,inactive,
CCc1ccc(C=O)cc1,inactive,
C[Si](C)=O,,5.27% [at 5.95 µM]
COCCOC(=O)C1=C(C)NC(C)=C(C(=O)OC(C)C)C1c1cccc([N+](=O)[O-])c1 (stereo not given),inactive,
O=C(O)Cc1ccc(Cl)cc1Cl,inactive,
CC(CN)CC(C)(C)CCN (stereo not given),inactive,
COC(=O)[C@@H]1[C@H]2C[C@H]3c4[nH]c5ccccc5c4CCN3C[C@@H]2CC[C@@H]1O,inactive,
Cc1ccccc1N=O,inactive,

# Biological target: Bile acid receptor (Homo sapiens) (UniProt Q96RI1)
# Sequence (Q96RI1 whole entry, looked up): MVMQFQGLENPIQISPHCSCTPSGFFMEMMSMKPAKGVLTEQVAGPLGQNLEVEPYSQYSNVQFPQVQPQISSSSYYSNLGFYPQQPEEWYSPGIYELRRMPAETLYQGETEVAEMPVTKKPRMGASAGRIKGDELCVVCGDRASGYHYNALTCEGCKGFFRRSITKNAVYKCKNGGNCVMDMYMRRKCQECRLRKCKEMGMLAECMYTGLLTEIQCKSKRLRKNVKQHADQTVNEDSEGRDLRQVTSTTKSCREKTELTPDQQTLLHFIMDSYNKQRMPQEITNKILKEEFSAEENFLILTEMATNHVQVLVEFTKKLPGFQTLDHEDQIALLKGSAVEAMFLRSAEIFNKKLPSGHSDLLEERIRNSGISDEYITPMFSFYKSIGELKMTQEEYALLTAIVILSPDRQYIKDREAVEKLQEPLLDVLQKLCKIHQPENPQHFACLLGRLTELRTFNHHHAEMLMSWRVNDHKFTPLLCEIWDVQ
# Assay: qHTS assay to identify small molecule agonists of the farnesoid-X-receptor (FXR) signaling pathway (AID 743220; active means well fitted activation curve with a large enough effect in the signal ratio in the repeat runs, not every such curve was filed as active; the % refers to the signal ratio; further: potency means the concentration at half of the fitted maximal effect)
# Conditions: HEK293T FXR-UAS-bla, beta-lactamase FRET ratio, 16 h; series mostly up to 62.6 µM
# Procedure, shortened: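 FXR-UAS-bla HEK 293T cells carrying a UAS-driven beta-lactamase reporter were plated for 5 h at 37C/5% CO2, then exposed to DMSO-dissolved Tox21 10K compounds for 16 h at 37C. A LiveBLAzer B/G FRET substrate was loaded for 2 h at room temperature before fluorescence reading.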
SMILES,Potency,activation
CC(C)OC(=O)CCCCC(=O)OC(C)C,inactive,
COc1ccc2c(c1)C(=O)N(CCc1ccc(S(=O)(=O)NC(=O)NC3CCCCC3)cc1)C(=O)C2(C)C,26.6 µM (active),
CCN(C)C(=O)Oc1cccc([C@H](C)N(C)C)c1,inactive,
O=C(c1ccc(O)cc1)c1ccc(O)c(O)c1O,inactive,
CCCCCCOC(=O)CC,inactive,
O=C(O)CCSSCCC(=O)O,inactive,
CCCC/C=C\CCCCCCCCCC=O,inactive,
C=C(C)C(=O)OCc1ccccc1,inactive,
NS(=O)(=O)c1ccc(NC(=O)CCC(=O)O)cc1,inactive,
CCCOC(OCCC)OCCC,inactive,
C[Si](C)=O,,2.56% [at 5.95 µM]
CC(CN)CC(C)(C)CCN (stereo not given),inactive,
NNc1nnc(NN)c2ccccc12,inactive,
Cc1ccccc1N=O,inactive,

# Test system: not listed separately
# Assay: qHTS assay to identify small molecule antagonists of the farnesoid-X-receptor (FXR) signaling pathway - cell viability counter screen (AID 743221); further: nearly all actives have a fitted effect of over 50% in size
# Conditions: FXR-bla HEK293T viability, CellTiter-Glo luminescence, 16 h; series mostly up to 62.6 µM
# Procedure, shortened: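 Quantitative HTS of the Tox21 10K library run in parallel with the beta-lactamase reporter read. HEK 293T cells carrying a UAS-driven bla reporter got compound and 50 uM CDCA (final) for 16 h; ATP-based luminescence followed.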
SMILES,outcome,"activity change, negative = cytotoxicity"
CC(C)OC(=O)CCCCC(=O)OC(C)C,inactive,
CC(=O)Nc1ccc(S(=O)(=O)Nc2ccc([N+](=O)[O-])cc2)cc1,inactive,
Cc1ccc(S(=O)(=O)O)c(C)c1,inactive,
CCCCNc1ccc(C(=O)OCCN(C)C)cc1,inactive,
COc1ccc2c(c1)C(=O)N(CCc1ccc(S(=O)(=O)NC(=O)NC3CCCCC3)cc1)C(=O)C2(C)C,inactive,
CCN(C)C(=O)Oc1cccc([C@H](C)N(C)C)c1,inactive,
CC(C)CCCCOC(=O)c1ccccc1C(=O)OCCCCC(C)C,inactive,
C=C(C)C(=O)OCC(C)(C)COC(=O)C(=C)C,inactive,
CC(=O)Nc1cccc(C)c1,inactive,
CC(C)(C)c1nnc(NS(=O)(=O)c2ccc(N)cc2)s1,inactive,
OCCN(CCO)c1cccc(Cl)c1,inactive,
COc1cc2c(cc1OC)[C@@H]1CC(=O)[C@@H](CC(C)C)CN1CC2,inactive,
CCCCNC1CC(C)(C)NC(C)(C)C1,inactive,
CCO[Si](CCCS)(OCC)OCC,inactive,
CC(CC=O)CCCC(C)(C)O (stereo not given),inactive,
CCCCCCOC(=O)CC,inactive,
O=C(O)CCSSCCC(=O)O,inactive,
O=C1CCCC(=O)O1,inactive,
CCCCCOC(=O)CCC,inactive,

SMILES,outcome,"activity change, negative = cytotoxicity"
CCCC/C=C\CCCCCCCCCC=O,inactive,
CCOC(=O)c1ccc(OC(=O)CCCCCN=C(N)N)cc1,inactive,
C=C(C)C(=O)OCc1ccccc1,inactive,
COP(=O)(OC)OC(c1ccc(Cl)cc1)P(=O)(OC)OC (stereo not given),inactive,
NS(=O)(=O)c1ccc(NC(=O)CCC(=O)O)cc1,inactive,
CCCCN,inactive,
CCCCCCOc1ccccc1C(N)=O,inactive,
C=C(C)C(=O)OCCN(CC)CC,inactive,
CCCOC(OCCC)OCCC,inactive,
CCOCCOCCOCC,inactive,
CCc1ccc(C=O)cc1,inactive,
C[Si](C)=O,,-2.54% [at 5.95 µM]
COCCOC(=O)C1=C(C)NC(C)=C(C(=O)OC(C)C)C1c1cccc([N+](=O)[O-])c1 (stereo not given),inactive,
O=C(O)Cc1ccc(Cl)cc1Cl,inactive,
CC(CN)CC(C)(C)CCN (stereo not given),inactive,
NNc1nnc(NN)c2ccccc12,inactive,
COC(=O)[C@@H]1[C@H]2C[C@H]3c4[nH]c5ccccc5c4CCN3C[C@@H]2CC[C@@H]1O,inactive,
Cc1ccccc1N=O,inactive,
